PubChem BioAssay (Tox21)
Records with an inconclusive call do not appear. Entries that show only a call come without a potency. A number with no mark means an inactive call. Active and inactive are the calls of the source. Calls follow the shape of the full dose curve.

Target: 5-hydroxytryptamine receptor 2A (Homo sapiens) (UniProt P28223)
Assay: 5-hydroxytryptamine receptor 2A (HTR2A) small molecule antagonists, cell-based qHTS assay (AID 1963586); also: nearly all actives have a fitted effect of over 45% in size
Outline: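 Antagonist-mode intracellular calcium assay: DOI (4 nM) added after 5 min compound pre-incubation at room temperature to dye-loaded HTR2A-CHO cells. Fluorescence followed for 3 min, sampled every second.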

Chain of 5-hydroxytryptamine receptor 2A (Homo sapiens) (P28223 whole entry, looked up): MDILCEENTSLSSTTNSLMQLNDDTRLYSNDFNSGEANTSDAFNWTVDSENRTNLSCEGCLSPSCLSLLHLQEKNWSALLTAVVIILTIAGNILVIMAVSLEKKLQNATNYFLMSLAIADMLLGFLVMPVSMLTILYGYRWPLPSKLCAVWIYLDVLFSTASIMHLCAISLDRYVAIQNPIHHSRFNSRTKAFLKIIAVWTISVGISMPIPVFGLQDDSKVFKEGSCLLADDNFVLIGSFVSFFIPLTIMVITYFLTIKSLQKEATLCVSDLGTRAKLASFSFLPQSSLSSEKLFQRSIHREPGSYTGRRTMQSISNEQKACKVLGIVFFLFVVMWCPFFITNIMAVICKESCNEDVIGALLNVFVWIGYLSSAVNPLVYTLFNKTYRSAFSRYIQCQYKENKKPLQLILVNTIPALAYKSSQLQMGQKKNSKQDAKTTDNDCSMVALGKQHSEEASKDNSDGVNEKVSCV

Structure (SMILES)	Potency	activity, negative = inhibition
CC(=O)OC(C)(C)Cc1ccccc1	inactive	
CC(Cl)C(Cl)Cl (stereo not given)	inactive	
CCOC(=O)/C=C/C(=O)O	inactive	
Cc1ccc2nc(N)[nH]c(=O)c2c1Sc1ccncc1	inactive	
C[C@]12CCC(=O)C=C1CC[C@@H]1[C@@H]2[C@@H](O)C[C@@]2(C)[C@H]1CC[C@]2(O)C(=O)COC(=O)CCC(=O)O	inactive	
C/C(=N\O)c1ccc(OCC(=O)N2CCCCC2)cc1	inactive	
Nc1ccc2cc(S(=O)(=O)O)ccc2c1	inactive	
C[Si]1(C)N[Si](C)(C)N[Si](C)(C)N1	inactive	
Cc1c(C2(c3cc(Br)c(O)c(Br)c3C)OS(=O)(=O)c3ccccc32)cc(Br)c(O)c1Br	inactive	
O=S1(=O)CC(Cl)(Cl)C(Cl)(Cl)C1	inactive	
C=C(C)CCCC(C)CCO (stereo not given)	inactive	
Oc1ccccc1Cc1ccccc1O	inactive	
CCCCCCCCCCCCCCCCCCOCCO		-22.3% [at 12.7 µM]
COCCCN1CCC(NC(=O)c2cc(Cl)c(N)c3c2OCC3)CC1	inactive	
CC(=O)O[C@@H]1C(=O)O[C@@H]2[C@H]1OC(=O)[C@@H]2OC(C)=O	inactive	
CC(C)=CCC/C(C)=C/CC/C(C)=C/C(=O)OCC(=O)[C@@]1(O)CC[C@H]2[C@@H]3CCC4=CC(=O)C=C[C@]4(C)[C@H]3[C@@H](O)C[C@@]21C	inactive	
O=C(O)CCC(=O)c1ccc(-c2ccccc2)cc1	inactive	
N=C1N=C(N)c2ccccc21	inactive	
C1CC(COCC2CO2)CCC1COCC1CO1 (stereo not given)	inactive	
Oc1ccc(-c2ccc(O)cc2)cc1	inactive	
